Experimental data reported in the supplement of paper PMC10849652.
The full data set covers some 8,800 targets. This sample favours those with a hit. About 0.5% of all pairs of compound and target were hits. Unmarked numbers belong to inactive results.

Tests used:
Assay in all cases: log2 fold change, soluble protein after heating vs DMSO (PISA); higher = thermal stabilisation; K562 lysate, 10 uM; active = over 0.2 and 3.5 SD of the protein, either way, in both replicates (recomputed)
alvocidib = compound: CN1CC[C@H](c2c(O)cc(O)c3c(=O)cc(-c4ccccc4Cl)oc23)[C@H](O)C1 [alvocidib]
Method in brief: (§1)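 Following dounce homogenisation of K562 pellets in PBS pH 7.4 with 1 mM MgCl2, crude extract at 1 mg/mL protein was incubated for 30 min with 10 μM compound. Aliquots were then heated for 3 min over 48°C-58°C and pooled, NP-40 was added to 0.5% at 4°C, and soluble protein was recovered as the supernatant at 21,000xg for 90 min. Channel-sum-equalised TMTpro 16plex LC-MS/MS quantified this protein. Each value, from duplicates, is a log-two fold change in thermal stability relative to solvent controls.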

Tubastatin A = compound: CN1CCc2c(c3ccccc3n2Cc2ccc(C(=O)NO)cc2)C1 [Tubastatin A]
Method in brief: as §1

[1] = compound: CNC(=O)C1=CC=CC=C1NC2=NC(=NC=C2Cl)NC3=C(C=C(C=C3)N4CCOCC4)OC
Method in brief: as §1

defactinib = compound: CNC(=O)c1ccc(Nc2ncc(C(F)(F)F)c(NCc3nccnc3N(C)S(C)(=O)=O)n2)cc1 [defactinib]
Method in brief: as §1

[2] = compound: CNc1nc(-c2ccc3c(N)n[nH]c3c2)cc(N2C[C@@H](C(=O)NC3CCCCC3)CC[C@H]2C)n1
Method in brief: as §1

encorafenib = compound: COC(=O)N[C@@H](C)CNc1nccc(-c2cn(C(C)C)nc2-c2cc(Cl)cc(NS(C)(=O)=O)c2F)n1 [encorafenib]
Method in brief: as §1

[3] = compound: COC(=O)[C@H](CCSC)NC(=O)C1=C(C=C(C=C1)NC[C@H](CS)N)C2=CC=CC=C2
Method in brief: as §1

alisertib = compound: COc1cc(Nc2ncc3c(n2)-c2ccc(Cl)cc2C(c2c(F)cccc2OC)=NC3)ccc1C(=O)O [alisertib]
Method in brief: as §1

[4] = compound: COc1cc2nc(-c3cc(F)ccc3O)nc(N[C@@H]3CNC[C@H]3C(C)(C)O)c2cc1OC
Method in brief: as §1

gefitinib = compound: COc1cc2ncnc(Nc3ccc(F)c(Cl)c3)c2cc1OCCCN1CCOCC1 [gefitinib]
Method in brief: as §1

Sequence of UniProt P45973 (P45973 whole entry, looked up): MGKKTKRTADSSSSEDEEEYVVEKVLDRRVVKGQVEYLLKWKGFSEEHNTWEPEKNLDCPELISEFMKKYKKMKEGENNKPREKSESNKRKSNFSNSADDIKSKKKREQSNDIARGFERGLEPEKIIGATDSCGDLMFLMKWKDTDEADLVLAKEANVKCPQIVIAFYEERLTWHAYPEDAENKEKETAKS
Sequence of UniProt Q9NXV6 (Q9NXV6 whole entry, looked up): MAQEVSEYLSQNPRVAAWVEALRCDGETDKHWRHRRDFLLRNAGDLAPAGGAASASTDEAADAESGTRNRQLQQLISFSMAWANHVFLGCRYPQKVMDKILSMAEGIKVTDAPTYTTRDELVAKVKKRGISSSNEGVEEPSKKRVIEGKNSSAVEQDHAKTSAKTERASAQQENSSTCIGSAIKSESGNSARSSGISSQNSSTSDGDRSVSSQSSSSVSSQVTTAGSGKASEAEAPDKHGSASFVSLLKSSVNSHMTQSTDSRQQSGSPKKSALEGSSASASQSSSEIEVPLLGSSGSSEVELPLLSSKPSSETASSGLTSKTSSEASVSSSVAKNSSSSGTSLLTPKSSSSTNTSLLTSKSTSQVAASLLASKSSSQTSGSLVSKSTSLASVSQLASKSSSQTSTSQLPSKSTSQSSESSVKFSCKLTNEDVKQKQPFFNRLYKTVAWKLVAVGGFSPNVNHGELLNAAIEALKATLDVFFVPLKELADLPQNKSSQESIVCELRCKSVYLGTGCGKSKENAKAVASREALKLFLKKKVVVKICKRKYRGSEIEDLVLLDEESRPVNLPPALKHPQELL
Sequence of UniProt O95260 (O95260 whole entry, looked up): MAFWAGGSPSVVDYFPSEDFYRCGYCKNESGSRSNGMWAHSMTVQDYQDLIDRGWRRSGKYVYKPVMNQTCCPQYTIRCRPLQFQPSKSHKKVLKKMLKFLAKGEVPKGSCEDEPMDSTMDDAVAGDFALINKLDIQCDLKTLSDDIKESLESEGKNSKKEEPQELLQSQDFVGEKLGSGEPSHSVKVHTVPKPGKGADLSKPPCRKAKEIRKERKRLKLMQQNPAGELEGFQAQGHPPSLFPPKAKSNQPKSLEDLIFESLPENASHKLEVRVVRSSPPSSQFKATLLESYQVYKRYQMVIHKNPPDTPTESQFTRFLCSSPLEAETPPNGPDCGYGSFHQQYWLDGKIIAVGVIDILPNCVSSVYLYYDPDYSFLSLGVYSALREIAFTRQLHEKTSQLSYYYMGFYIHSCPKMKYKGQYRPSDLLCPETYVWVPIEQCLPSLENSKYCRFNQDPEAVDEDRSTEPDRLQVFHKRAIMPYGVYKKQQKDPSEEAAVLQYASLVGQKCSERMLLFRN
Sequence of UniProt P42574 (P42574 whole entry, looked up): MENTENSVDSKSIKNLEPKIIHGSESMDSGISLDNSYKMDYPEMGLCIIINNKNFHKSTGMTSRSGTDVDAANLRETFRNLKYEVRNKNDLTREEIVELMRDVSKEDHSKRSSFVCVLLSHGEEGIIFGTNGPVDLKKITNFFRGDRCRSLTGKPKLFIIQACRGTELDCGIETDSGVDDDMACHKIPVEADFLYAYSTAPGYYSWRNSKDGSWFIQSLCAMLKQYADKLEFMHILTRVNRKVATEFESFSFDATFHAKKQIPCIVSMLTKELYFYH
Sequence of UniProt Q8N960 (Q8N960 whole entry, looked up): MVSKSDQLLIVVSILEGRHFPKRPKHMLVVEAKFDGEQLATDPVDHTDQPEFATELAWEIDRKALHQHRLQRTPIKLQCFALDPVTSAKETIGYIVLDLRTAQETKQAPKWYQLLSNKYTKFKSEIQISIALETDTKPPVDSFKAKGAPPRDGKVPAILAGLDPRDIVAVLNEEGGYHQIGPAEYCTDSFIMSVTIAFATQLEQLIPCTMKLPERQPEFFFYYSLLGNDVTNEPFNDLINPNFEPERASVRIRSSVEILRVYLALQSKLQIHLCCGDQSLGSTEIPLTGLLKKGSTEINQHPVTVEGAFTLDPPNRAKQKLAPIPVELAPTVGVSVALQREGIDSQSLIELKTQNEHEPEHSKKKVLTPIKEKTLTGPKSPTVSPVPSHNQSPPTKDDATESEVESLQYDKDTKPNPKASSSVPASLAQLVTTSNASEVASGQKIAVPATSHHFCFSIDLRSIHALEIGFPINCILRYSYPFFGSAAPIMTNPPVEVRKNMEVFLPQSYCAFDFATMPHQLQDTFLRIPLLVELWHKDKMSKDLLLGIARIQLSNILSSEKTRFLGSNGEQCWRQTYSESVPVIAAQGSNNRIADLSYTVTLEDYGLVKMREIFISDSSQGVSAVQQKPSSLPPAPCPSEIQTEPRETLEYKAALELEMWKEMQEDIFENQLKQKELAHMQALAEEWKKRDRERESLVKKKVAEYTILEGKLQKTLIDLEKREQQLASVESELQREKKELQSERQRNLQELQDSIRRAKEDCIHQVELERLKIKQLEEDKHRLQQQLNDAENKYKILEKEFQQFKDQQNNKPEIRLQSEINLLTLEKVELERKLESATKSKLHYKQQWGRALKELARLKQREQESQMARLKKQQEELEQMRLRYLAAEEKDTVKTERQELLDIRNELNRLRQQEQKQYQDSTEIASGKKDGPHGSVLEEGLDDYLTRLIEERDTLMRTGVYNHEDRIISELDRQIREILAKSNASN
Sequence of UniProt Q9H3Q1 (Q9H3Q1 whole entry, looked up): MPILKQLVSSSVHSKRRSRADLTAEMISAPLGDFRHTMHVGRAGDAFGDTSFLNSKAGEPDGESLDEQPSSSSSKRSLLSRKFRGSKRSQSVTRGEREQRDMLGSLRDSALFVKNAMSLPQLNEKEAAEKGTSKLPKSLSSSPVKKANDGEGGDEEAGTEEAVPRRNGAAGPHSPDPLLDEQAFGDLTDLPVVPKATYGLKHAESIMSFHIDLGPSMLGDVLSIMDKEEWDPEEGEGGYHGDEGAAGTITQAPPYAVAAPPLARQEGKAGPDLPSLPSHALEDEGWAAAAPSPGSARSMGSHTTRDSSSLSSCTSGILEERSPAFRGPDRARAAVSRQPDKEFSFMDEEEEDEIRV
Sequence of UniProt Q9Y2V2 (Q9Y2V2 whole entry, looked up): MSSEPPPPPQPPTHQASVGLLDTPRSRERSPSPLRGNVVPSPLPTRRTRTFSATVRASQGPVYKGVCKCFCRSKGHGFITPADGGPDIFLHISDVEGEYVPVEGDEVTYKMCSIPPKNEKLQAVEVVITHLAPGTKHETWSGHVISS
Sequence of UniProt Q9NW68 (Q9NW68 whole entry, looked up): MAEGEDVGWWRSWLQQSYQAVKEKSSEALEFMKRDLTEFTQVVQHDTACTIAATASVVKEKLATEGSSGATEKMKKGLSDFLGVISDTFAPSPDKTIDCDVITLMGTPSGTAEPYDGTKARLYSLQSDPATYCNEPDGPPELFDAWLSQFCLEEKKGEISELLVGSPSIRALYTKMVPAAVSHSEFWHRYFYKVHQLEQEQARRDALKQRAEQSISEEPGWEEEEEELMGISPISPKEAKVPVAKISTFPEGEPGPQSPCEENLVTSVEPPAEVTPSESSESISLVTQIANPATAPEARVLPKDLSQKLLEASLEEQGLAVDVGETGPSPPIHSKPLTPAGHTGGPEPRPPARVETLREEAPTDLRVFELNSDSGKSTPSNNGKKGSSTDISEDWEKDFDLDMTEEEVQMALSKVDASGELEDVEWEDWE
Sequence of UniProt P40227 (P40227 whole entry, looked up): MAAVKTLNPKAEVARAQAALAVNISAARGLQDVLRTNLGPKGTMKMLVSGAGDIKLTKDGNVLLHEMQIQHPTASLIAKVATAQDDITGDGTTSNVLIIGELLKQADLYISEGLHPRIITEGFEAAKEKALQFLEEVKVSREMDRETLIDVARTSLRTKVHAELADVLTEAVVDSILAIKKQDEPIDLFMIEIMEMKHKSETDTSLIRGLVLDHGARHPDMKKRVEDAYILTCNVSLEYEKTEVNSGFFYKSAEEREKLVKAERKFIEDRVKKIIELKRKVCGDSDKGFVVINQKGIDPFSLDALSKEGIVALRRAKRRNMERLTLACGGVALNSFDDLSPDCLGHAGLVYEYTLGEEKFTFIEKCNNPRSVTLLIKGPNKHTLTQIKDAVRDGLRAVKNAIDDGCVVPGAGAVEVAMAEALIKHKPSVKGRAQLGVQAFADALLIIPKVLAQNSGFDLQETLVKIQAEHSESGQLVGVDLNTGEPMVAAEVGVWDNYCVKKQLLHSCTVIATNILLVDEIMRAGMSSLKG
Sequence of UniProt P49918 (P49918 whole entry, looked up): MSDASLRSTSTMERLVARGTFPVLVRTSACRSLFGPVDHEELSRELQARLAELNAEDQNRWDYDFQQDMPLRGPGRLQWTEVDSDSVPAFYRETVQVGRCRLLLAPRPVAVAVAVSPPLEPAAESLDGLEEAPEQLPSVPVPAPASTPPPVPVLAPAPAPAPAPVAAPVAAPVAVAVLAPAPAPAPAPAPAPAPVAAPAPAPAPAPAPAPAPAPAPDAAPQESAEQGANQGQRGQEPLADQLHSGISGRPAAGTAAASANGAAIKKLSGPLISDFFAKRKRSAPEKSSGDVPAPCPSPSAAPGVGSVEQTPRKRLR
Sequence of UniProt Q12981 (Q12981 whole entry, looked up): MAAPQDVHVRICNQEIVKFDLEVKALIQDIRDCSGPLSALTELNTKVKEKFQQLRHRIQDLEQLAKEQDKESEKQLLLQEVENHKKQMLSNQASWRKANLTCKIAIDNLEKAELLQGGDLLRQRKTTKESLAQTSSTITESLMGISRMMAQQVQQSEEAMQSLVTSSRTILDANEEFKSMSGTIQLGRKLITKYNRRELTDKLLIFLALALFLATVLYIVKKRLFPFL
Sequence of UniProt Q9HB09 (Q9HB09 whole entry, looked up): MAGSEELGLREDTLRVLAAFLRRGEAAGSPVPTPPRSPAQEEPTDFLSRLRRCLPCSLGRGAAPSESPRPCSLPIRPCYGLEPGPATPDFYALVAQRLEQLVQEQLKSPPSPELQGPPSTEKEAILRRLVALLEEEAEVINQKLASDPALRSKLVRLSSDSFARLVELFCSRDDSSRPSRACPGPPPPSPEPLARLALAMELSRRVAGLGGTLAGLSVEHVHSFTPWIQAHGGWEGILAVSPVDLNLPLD
Sequence of UniProt Q9H3K6 (Q9H3K6 whole entry, looked up): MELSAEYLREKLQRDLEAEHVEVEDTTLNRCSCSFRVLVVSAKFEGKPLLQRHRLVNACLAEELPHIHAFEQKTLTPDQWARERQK

| Target | log2 fold change (alvocidib) | log2 fold change (Tubastatin A) | log2 fold change [1] | log2 fold change (defactinib) | log2 fold change [2] | log2 fold change (encorafenib) | log2 fold change [3] | log2 fold change (alisertib) | log2 fold change [4] | log2 fold change (gefitinib) |
| --- | --- | --- | --- | --- | --- | --- | --- | --- | --- | --- |
| CCDC22 (UniProt O60826) | 0.024 | -0.063 | 0.012 | -0.03 | 0.009 | 0.031 | -0.029 | 0.002 | -0.009 | 0.027 |
| CDC42EP4 (UniProt Q9H3Q1) | -0.086 | -0.013 | 0.041 | 0.033 | 0.113 | 0.079 | -0.054 | -0.085 | -0.017 | 0.006 |
| BSDC1 (UniProt Q9NW68) | -0.033 | 0.052 | 0.018 | 0.031 | -0.025 | 0.112 | -0.149 | 0.026 | -0.031 | -0.017 |
| CASP6 (UniProt P55212) | -0.011 | -0.003 | 0.067 | 0.039 | -0.046 | -0.015 | -0.026 | 0.023 | -0.029 | 0.061 |
| CDAN1 (UniProt Q8IWY9) | -0.034 | -0.051 | 0.049 | 0.039 | 0.017 | -0.018 | 0.093 | 0.02 | -0.022 | -0.012 |
| CCNH (UniProt P51946) | 0.006 | 0.016 | -0.015 | 0.026 | -0.018 | 0.033 | -0.047 | -0.005 | -0.007 | 0.024 |
| CHD3 isoform 3 (UniProt Q12873) | 0.003 | -0.074 | 0.015 | 0.006 | 0.02 | 0.029 | 0.085 | 0.047 | 0.01 | -0.014 |
| CCNYL1 (UniProt Q8N7R7) | -0.074 | -0.076 | 0.061 | 0.024 | 0.055 | 0.011 | 0.032 | -0.012 | 0.032 | 0.101 |
| C1orf112 (UniProt Q9NSG2) | -0.247 | -0.181 | 0.077 | 0.038 | -0.082 | 0.037 | 0.096 | -0.032 | -0.046 | -0.004 |
| BCR (UniProt P11274) | -0.007 | -0.181 | 0.002 | -0.008 | -0.005 | 0.036 | 0.085 | -0.008 | -0.021 | -0.024 |
| CCNB2 (UniProt O95067) | 0.046 | 0.027 | 0.028 | -0.044 | 0 | 0.039 | 0.032 | -0.076 | 0.031 | 0.084 |
| BNIP1 (UniProt Q12981) | 0.231 | -0.045 | 0.055 | 0 | -0.014 | 0.095 | -0.037 | 0.004 | 0.004 | -0.018 |
| BOLA2 (UniProt Q9H3K6) | 0.02 | 0.015 | -0.065 | 0.023 | -0.052 | 0.036 | -0.057 | -0.006 | 0.009 | -0.03 |
| CEP120 (UniProt Q8N960) | -0.046 | 0.098 | -0.096 | -0.025 | 0.273 | 0.065 | -0.117 | 0.141 | 0.038 | 0.119 |
| CASP3 (UniProt P42574) | 0.045 | 0.056 | 0.066 | 0.008 | 0.064 | 0.011 | -0.061 | -0.037 | 0.001 | -0.001 |
| CCNC (UniProt P24863) | 0.182 | -0.079 | -0.018 | -0.073 | -0.052 | 0.041 | 0.039 | 0.009 | -0.05 | 0.017 |
| ATP5PF isoform 2 (UniProt P18859) | 0.203 | 0.146 | 0.042 | 0.071 | -0.022 | 0.014 | -0.061 | -0.005 | 0.01 | -0.173 |
| CDKN2AIP (UniProt Q9NXV6) | -0.008 | -0.066 | -0.016 | -0.011 | 0.054 | 0.023 | 0.236 (active) | 0.021 | -0.003 | -0.073 |
| CCT6A (UniProt P40227) | 0.027 | 0.025 | 0.006 | -0.018 | -0.001 | -0.015 | -0.024 | 0.012 | -0.003 | -0.021 |
| BUB1B isoform 3 (UniProt O60566) | -0.032 | -0.122 | 0.018 | -0.012 | 0.018 | 0.033 | 0.018 | 0.002 | 0.011 | -0.005 |
| CARHSP1 (UniProt Q9Y2V2) | 0.031 | 0.065 | 0.009 | -0.033 | 0.078 | -0.013 | -0.055 | -0.014 | 0.01 | -0.029 |
| CELF2 isoform 3 (UniProt O95319) | 0.067 | -0.025 | 0.019 | 0.018 | -0.02 | 0.108 | -0.031 | 0.037 | -0.079 | -0.061 |
| ATE1 isoform 2 (UniProt O95260) | -0.116 | -0.008 | 0.036 | 0 | 0.038 | -0.013 | 0.109 | 0.021 | 0.004 | -0.038 |
| BCL2L12 (UniProt Q9HB09) | 0.012 | 0.016 | -0.087 | 0.113 | -0.059 | -0.207 | 0.023 | 0.008 | 0.1 | -0.062 |
| ATG7 (UniProt O95352) | 0.01 | -0.075 | 0.001 | 0.012 | -0.04 | 0.021 | -0.031 | 0.006 | -0.008 | 0.019 |
| BET1 (UniProt O15155) | 0.07 | -0.038 | 0.033 | 0.058 | 0.027 | -0.062 | -0.214 (active) | -0.023 | -0.022 | -0.045 |
| CBX5 (UniProt P45973) | -0.07 | 0.037 | 0.073 | -0.011 | 0.021 | -0.035 | -0.007 | -0.054 | 0.021 | 0.009 |
| CCDC51 (UniProt Q96ER9) | 0.127 | -0.037 | -0.001 | 0.008 | 0.038 | -0.008 | -0.001 | 0.016 | -0.066 | 0.022 |
| ATG4A (UniProt Q8WYN0) | 0 | -0.104 | 0.042 | 0.036 | 0.01 | 0.037 | -0.087 | -0.016 | -0.001 | 0.052 |
| CDKN1C (UniProt P49918) | -0.035 | -0.056 | 0.025 | -0.186 | -0.067 | -0.037 | -0.019 | -0.082 | 0.046 | -0.136 |
